PubChem BioAssay AID720519 (National Center for Advancing Translational Sciences (NCATS), 2013)
Records with an inconclusive call do not appear. Calls of active or inactive are those of the source. Calls follow the shape of the dose curve; as a rule, active = well fitted activation curve with a large enough effect; inconclusive = small, poorly fitted or top-dose-only effect; inactive = flat fitted curve, though single readings scatter.

Assay: qHTS for Inhibitors of Cell Surface uPA Generation: Confirmatory Assay for Cherry-picked Compounds
Settings: cell surface uPA activity generation, qHTS confirmation; series mostly up to 115 µM
How it was run: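 RAW 264.7 cells at 4000/well, incubated overnight, then treated with compounds. After 24 h at 37 C, viability was read by ATPlite luminescence. An increase in signal indicates blocked uPA-dependent LF entry.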

Potency, inactive:
COC(=O)CCSCC(=O)N1N=C(c2ccc(OC)cc2)CC1c1cccc(OC)c1OC (centres undefined), Cc1ccc(S(=O)(=O)N2CCC(C(=O)OC(C)C(=O)NC3CCCCC3C)CC2)cc1 (centres undefined), Cc1cccn2c(CNCC(C)Oc3cccnc3)c(C(=O)N3CCOCC3)nc12 (centres undefined), CCC(C)Nc1cc(C)nc2ncnn12 (centres undefined), CCCCNC(=O)c1cc2c(-c3ccc(Cl)cc3)nn(C)c2s1, CCc1ccc(S(=O)(=O)NCCc2cn3cccc(C)c3n2)s1, COc1cc(NC(=S)NCCc2ccc(S(N)(=O)=O)cc2)c(OC)cc1Cl, O=C(O)c1ccc(-n2nnnc2SCc2cccc(Br)c2)cc1, CCOc1ccc(NC(=S)N2CCC(c3ccc(C)cc3)C2)cc1 (centres undefined), Cc1ccc2[nH]c(CN3CCN(C)C(CCO)C3)c(C)c2c1 (centres undefined), Cc1ccc2cccc(OCCCOc3ccccc3CO)c2n1, O=C(NCCc1cn2ccsc2n1)c1cccs1, CC(C)(C)OC(=O)C[C@@H]1C/C=C\C[C@@H](CC(=O)N(CCO)Cc2ccccc2)C(=O)N[C@H](Cc2c[nH]c3ccccc23)COC1=O, CCOC(=O)C1=C(CN2CCN(C(=O)c3ccco3)CC2)NC(=O)NC1c1ccccc1 (centres undefined), Cn1c(=O)n(CC(=O)O)c(=O)c2c1nc1n2CCCN1CCc1ccccc1, COc1cc(OC)cc(C(=O)NC(C(=O)Nc2ccc3c(c2)CCC3)C(C)C)c1 (centres undefined), CCn1c2ccccc2c2n[nH]c(=S)nc21, CCCOC(=O)CSC1=C(C#N)C(c2ccccc2Cl)CC(=O)N1 (centres undefined), CCCNC(=O)C1CCC(CNS(=O)(=O)c2ccc3c(c2)CC(C)N3C(C)=O)CC1 (centres undefined), COc1ccc(-n2ncc3c(=O)n(CC(=O)NC(C)C)cnc32)cc1, CCOC(=O)Cc1csc(NC(=O)Nc2cccc(OC)c2)n1, O=C1C=C(NNC(=O)c2ccncc2)CC(c2ccccc2)C1 (centres undefined), CCOC(=O)N1CCN(C(=O)c2ccc3c(c2)sc2nc(-c4ccc(OC)cc4)cn23)CC1, CC[C@]1(C(=O)OC)[C@H]2C(=O)N(C)C(=O)[C@H]2[C@H]2CN(C)C(=NC3CCCCC3)N21, CN(C(=O)c1ccccc1C(=O)OCC(=O)NCc1ccccc1)C1CCCCC1, CCOc1ccccc1N(CC(=O)Nc1ccc(OC)cc1)S(=O)(=O)c1ccccc1, COCCOc1ccc(C(F)(F)F)cc1NC(=O)COC(=O)Cc1c[nH]c2ccccc12, C/C=C(/C(=C/C)c1ccc(O)cc1)c1ccc(O)cc1, COc1ccc(CCNC(=O)CSc2nc(N)c3c(C)c(C)oc3n2)cc1OC, CNC(=S)N1C2CCCC1CC(NC(=O)c1ccc(F)cc1)C2 (centres undefined), CCn1c(CNc2ccc(F)cc2)nnc1SCC(=O)Nc1ccccc1OC, CCOc1cc(S(=O)(=O)NC2CC(C)(C)NC(C)(C)C2)ccc1Cl, COc1ccc(C(=O)NC(C)c2cnn(-c3ccccn3)c2C)o1 (centres undefined), O=S(=O)(NCC(c1cccnc1)N1CCOCC1)c1ccccc1 (centres undefined), COC(=O)CNC(=O)COC(=O)/C=C/c1ccccc1[N+](=O)[O-], C[C@H]([C@H](O)c1ccccc1)N(C)C(=O)CN, Cc1nc(N2CCN(c3ccc(Cl)cc3)CC2)[nH]c(=O)c1C, COc1ccccc1NC(=O)Cn1ncc2c1-c1ccccc1OC2, C[C@H]1CN([C@@H](C)CO)C(=O)c2cc(NS(=O)(=O)c3ccc(Cl)cc3)ccc2O[C@@H]1CN(C)CC1CCCCC1
